BoNT A protease – BoNT A light chain protease inhibition; multiplex microsphere protease substrate cleavage, flow cytometry; inhibition, % at 10 µM; actives 0.17% (n = 360,000); AID 588499; further: plate controls were buffer without enzyme for full effect and enzyme alone for no effect
Anthrax LF inh2 – inhibitors of Bacillus anthracis lethal factor protease | P15917 | multiplex microsphere protease cleavage assay, LF | inhibition, % at 10 µM | actives 0.12% (n = 360,000); further: plate controls were buffer without enzyme for full effect and enzyme alone for no effect
MazEF act – activators of E. coli MazEF toxin-antitoxin RNase. actives 0.32% (n = 350,000). P0AE70. AID 504720. FAM/BHQ RNA-DNA oligo cleavage fluorescence, 5 h. activation, % at 20 µM; in the data active means activation above about 50%
Target sequence (P0AE70 whole entry, looked up): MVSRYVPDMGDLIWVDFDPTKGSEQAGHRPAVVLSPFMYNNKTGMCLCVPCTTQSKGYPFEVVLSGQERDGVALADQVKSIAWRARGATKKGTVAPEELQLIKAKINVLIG
Autofluor counter – flagged as autofluorescent in microsphere protease counterscreen | compound autofluorescence counterscreen, microsphere flow cytometry; active compounds read high | fluorescence intensity (no concentration beside the values) | actives 3.1% (n = 360,000) | AID 624483; in the data active means fluorescence intensity above about 16000; inconclusive means no clear call, values can overlap the other calls
VHR inh abs – inhibitors of human VHR1 phosphatase (DUSP3); AID 1654; actives 0.52% (n = 290,000); recombinant VHR phosphatase, pNPP absorbance; inhibition, % at 13.3 µM; in the data active means inhibition above about 50%
Target sequence (P51452 whole entry, looked up): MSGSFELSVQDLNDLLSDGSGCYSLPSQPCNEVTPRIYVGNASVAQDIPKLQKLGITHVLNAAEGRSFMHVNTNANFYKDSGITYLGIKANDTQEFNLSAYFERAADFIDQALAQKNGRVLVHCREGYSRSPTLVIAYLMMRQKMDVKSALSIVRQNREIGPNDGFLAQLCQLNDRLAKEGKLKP
BoNT-F LC inh – BoNT F light chain protease inhibition. inhibition, % at 10 µM. Multiplex microsphere protease cleavage assay, flow cytometry. actives 0.22% (n = 360,000); in the data active means inhibition above about 35%, passing the limit was not always enough; inconclusive means no clear call, values can overlap the other calls; further: plate controls were buffer without enzyme for full effect and enzyme alone for no effect
The depositor's hits bear a star; ? = inconclusive; · = not tested or not shown; + = active, no number. The list is not random: actives were taken first. Their share in the collection is about 4.1%. Unless noted, no stated cut-off is given here; in the data, active means inhibition above about 30%; inconclusive means no clear call, values can overlap the other calls; inactive means below that.

SMILES	BoNT A protease	Anthrax LF inh2	MazEF act	Autofluor counter	VHR inh abs	BoNT-F LC inh
CCOC(=O)c1ccccc1NC(=O)c1cccs1	-2	-6	-1	17478*	25	-5
O=S(=O)(c1cccc2cccnc12)N1CCOCC1	0	2	10	23370*	-8	-1
Cc1nnc(SCC(=O)NCc2ccccc2)[nH]c1=O	-3	-1	-6	17403*	19	-6
Cc1ccc(NCc2nnc(SCC(N)=O)o2)c(C)c1	-1	-2	5	4508	-4	-6
COc1ccccc1C(=O)Nc1ccc2c(c1)OCCO2	0	0	5	2748	19	-4
Cn1c(C(=O)N2CCN(c3nc4ccccc4s3)CC2)cc2sccc21	0	-4	-3	19151*	-16	-3
CC(C)(C)c1ccc(-c2nnc(SCC(=O)O)n2N)cc1	2	-2	-4	22213*	32	3
Cc1cc(-n2c(SCC(=O)NCc3cccs3)nc3n[nH]c(C)c3c2=N)ccc1Cl	0	-1	32	23384*	5	-1
c1csc(-c2ncc3ccccn23)c1	14	15	10	3405	3	21
CCN1CCC(NC(=O)c2cc(OC)c(OC)cc2OC)CC1	?	0	4	21698*	-18	-6
COc1cccc(NC(=O)C2Cc3ccccc3CN2C(=O)c2ccco2)c1 (configuration not stated)	2	5	2	3744	-12	1
Cc1c(NC(=O)c2cc3ccccc3o2)cccc1-n1cnnn1	0	-4	14	3842	·	6
COc1ccc2[nH]c(=O)c(CN(C)C(=O)c3ccncc3)cc2c1	-2	0	-2	20262*	12	-3
CC(C)Oc1cccc(C(=O)C2CCCN(Cc3cccn3-c3ccccn3)C2)c1 (configuration not stated)	-1	-9	4	4445	22	5
CC(=O)Nc1ccc(NC(=O)C2CCCN(c3ncccn3)C2)cc1 (configuration not stated)	-1	0	2	4477	18	1
CCn1cc(C(=O)NCc2ccco2)c(=O)c2cc(S(=O)(=O)N3CCCCCC3)ccc21	?	-4	-3	21862*	-1	0
CCC(C)(C(=O)NC1CCCC1)N(C(=O)Cc1cccs1)c1c(C)n(C)n(-c2ccccc2)c1=O (configuration not stated)	1	3	-1	4055	37	0
O=C(O)CCc1nn2c3ccccc3n(CCO)c2nc1=O	-1	-2	5	2182	13	0
COc1cc(OC)cc(OC(=O)C2CCN(C3=NS(=O)(=O)c4ccccc43)CC2)c1	0	-5	-2	3776	·	3
CCCCOC(=O)Nc1ccc(C(=O)OC)cc1	0	-2	10	21923*	21	1
COc1ccc(Cc2nc3ccc(S(=O)(=O)N4CCOCC4)cc3[nH]2)cc1OC	-1	0	1	24349*	35	-3
Cc1cc(C)n2c(SCC(=O)N(CCC#N)c3ccc4c(c3)OCCO4)nnc2n1	0	3	-8	2931	·	-8
COc1ccc(CCNC(=O)C2CC(=O)N(CCc3ccc(C)cc3)C2)cc1OC (configuration not stated)	1	-4	0	4142	0	-1
CC1CCCN(CC(=O)Nc2ccc(S(=O)(=O)N3CCCCCC3)cc2)C1 (configuration not stated)	1	-3	-7	16175*	4	0
CC(C)n1nnnc1C1c2ccccc2C(=O)N1Cc1ccco1 (configuration not stated)	0	9	·	5816	·	5
SMILES	BoNT A protease	Anthrax LF inh2	MazEF act	Autofluor counter	VHR inh abs	BoNT-F LC inh
O=S(=O)(c1ccccc1)c1nc(-c2ccco2)oc1NCCN1CCOCC1	-2	-2	-2	23098*	-19	-2
CNc1cncc(-c2ccc(OC)cc2OC)n1	0	-3	·	2907	·	-4
CC1(C)CC(=O)C=C(c2ccc(Oc3ccccc3)cc2)C1=O	2	4	-10	3621	·	-1
Fc1ccc(C2CC(c3ccco3)=NN2c2ccccc2)cc1 (configuration not stated)	0	-1	-2	3720	-14	-5
Nc1[nH]c(=O)nc2snnc12	0	-4	3	3545	·	-3
CSc1ccc(/C=N/NC(=O)c2cccs2)cc1	0	?	0	3499	-3	45*
O=S(=O)(Nc1ccc(Cc2ccncc2)cc1)c1cccs1	0	0	-8	9265	32	-17
COc1ccc(NC(=O)c2sc3nc(N4CCOCC4)c4c(c3c2N)CC(C)(C)OC4)c(OC)c1	0	-2	14	5635	6	0
CN(Cc1nc(-c2cccnc2)no1)S(=O)(=O)c1ccccc1	0	1	-2	2859	13	7
Clc1ccc(Cc2nc(-c3cccnc3)no2)cc1	1	-2	-4	21733*	23	1
CCSc1ccc(C(=O)Nc2ccc(Br)cn2)cc1[N+](=O)[O-]	-6	-6	-2	19284*	-3	12
Cc1ccc(S(=O)(=O)Nc2ccc(S(=O)(=O)Nc3nccs3)cc2)cc1C	1	2	-1	3831	·	-5
Cn1c(=O)c2c(nc(CN3CCN(C(=O)c4ccco4)CC3)n2Cc2cccc(Cl)c2)n(C)c1=O	0	0	2	22343*	22	-1
O=C(CNCC1CCCO1)Nc1ccccc1N1CCOCC1 (configuration not stated)	1	0	-5	22897*	41	1
CC1CN(C2CCN(S(=O)(=O)c3ccccc3)CC2)CC(C)O1 (configuration not stated)	4	4	-9	7570	-8	0
CC(OC(=O)C1CC=CCC1C(N)=O)C(Cl)=C(Cl)Cl (configuration not stated)	2	0	2	22015*	3	2
CC(C)CNC(=O)C1C2C=CC(C2)C1C(=O)O (configuration not stated)	?	3	7	20356*	12	-2
CC(=O)NCCn1c(SCC(=O)NCC2CCCO2)nc2ccccc2c1=O (configuration not stated)	-1	-2	-7	22103*	4	-4
CCCCN(C)C(=O)c1oc2ccc(S(=O)(=O)N3CCCCCC3)cc2c1C	-1	-10	0	23104*	21	-2
CC1(C(=O)NS(=O)(=O)c2cccc(C#N)c2)CCN1C(=O)C/C=C/c1ccccc1 (configuration not stated)	0	-3	·	2990	·	2

Assay outcomes (PubChem)
